Experimental data published in ChEMBL document CHEMBL3988442, “University of Dundee, Small-Polar-MMV Screening Library” (2021).
The campaign covered roughly 85,000 compounds. About 440 (0.52%) showed an effect of 50% or more. The list comes from a sample in which strong results are over-represented; it also holds similar structures and randomly drawn compounds.

Assay: In vitro enzyme assay to detect hydrolysis of chlorophenol red-beta-D-[…] directly proportional to the number of Toxoplasma stably expressing beta-galactosidase
Assay type: functional, organism-based, Toxoplasma gondii
Design: scale not given: in the data most compounds retested in dose-response had high values

Row | SMILES | Percent Effect (50 µM) [%] | Percent Effect (10 µM) [%]
1 | Cc1c(Cl)c(C(=O)N2CCCCC2)nn1C | 24.41 | 
2 | COCC(=O)N1CCCN(Cc2cnn(C)c2)CC1 | 1.219 | 
3 | O=C(CCN1C(=O)CCC1=O)OCCc1cccs1 | -8.658 | 
4 | O=C(CNC(=O)c1cccs1)c1ccccc1 | -23.7 | 
5 | COc1ccc2c(c1)CCCC2N (stereo unspecified) | 9.435 | 
6 | CC(C)N(C)CC(=O)NCCn1cccc1 | 7.108 | 
7 | COCCNC(=O)c1nnn(Cc2ccccc2)c1OC |  | 38.59
8 | CCCNC(=O)N1CCN(CCC)CC1 | -47.68 | 
9 | O=C(COc1ccccc1)NCCn1ccnc1 | -5.476 | 
10 | COc1ccc(Cl)cc1C(=O)NCc1cnn(C)c1C |  | -4.944
11 | CN(C)c1cc(C2CCCN(C(=O)Cn3cc(Cl)cn3)C2)ccn1 (stereo unspecified) |  | 0.9748
12 | CCNc1ncc2c(n1)CN(c1ccc(Cl)cc1)C2=O |  | 65.79
13 | NC1CCN(CC2CC2)CC1 | 2.288 | 
14 | Cc1nnc(NCc2cccc(OCC3CCCO3)c2)c(C#N)c1C (stereo unspecified) |  | 91.1
15 | Cc1nn(C)c(C)c1CN(C)C(=O)c1cc(C(F)(F)F)n(C)n1 |  | 12.73
16 | CSCCCNC(=O)Nc1ncnn1C | -6.612 | 
17 | COCC(=O)N1CCCCCC1C1CCNCC1 (stereo unspecified) | -2.687 | 
18 | COCC(C)NC(=O)CCn1cnc2sccc2c1=O (stereo unspecified) | -6.543 | 
19 | Cc1ccc([C@]2(O)CC[C@H]3CN(Cc4ccc(Cl)cc4Cl)C[C@H]32)nc1 |  | 8.934
20 | CN(Cc1ccccc1)C1(C(=O)NC(C)(C)CO)Cc2ccccc2C1 |  | -3.718
21 | CCS(=O)(=O)CCNC(C)(CO)C1CCCCC1 (stereo unspecified) | -6.595 | 
22 | O=C(O)C1CCCN1c1nc(-c2ccc(Cl)c(Cl)c2)cc(C(F)(F)F)n1 (stereo unspecified) |  | 13.78
23 | OC[C@@H]1CCCN1Cc1ccc(F)c2cccnc12 | 78.15 | 
24 | CC1(C)CCCN(C(=O)CCS(C)(=O)=O)CC1 | -2.783 | 
25 | Cc1ncc(CN2CCOC(c3ccc(-c4cc[nH]n4)cn3)C2)s1 (stereo unspecified) |  | -16.2

Row | SMILES | Percent Effect (50 µM) [%] | Percent Effect (10 µM) [%]
26 | c1cnn(CCCNCCCn2cccn2)c1 | 0.4357 | 
27 | CN(C)C(=O)Nc1cc(F)cc(F)c1 | 57.68 | 
28 | OCc1cnc2c(F)cccc2c1 | -7.989 | 
29 | CC[C@H](N)C(=O)N(C)CCOc1cccc(Cl)c1 | 33.07 | 
30 | COc1cc2cc(C(=O)N[C@@H](C)C(=O)O)n(C)c2c(OC)c1OC |  | -3.586
31 | COc1ccc(F)c(-c2cc(NCCO)nc(N)n2)c1 |  | 0.663
32 | CCO[C@@H]1COCC[C@H]1NC(=O)c1cncn1C | 0.586 | 
33 | Cc1cc(F)cc(S(=O)(=O)NCCN)c1 | -4.306 | 
34 | CCn1nc(C)c2nc(C(C)C)nc(NC)c21 |  | 39.93
35 | Cn1cc(CN2C[C@@H]3COC[C@@H](C(=O)N4CCCCO4)[C@@H]3C2)cn1.O=C(O)C(F)(F)F.O=C(O)C(F)(F)F |  | 0.4992
36 | CCn1ccnc1C1CCN(CC(=O)N(C)C)CC1 | 16.85 | 
37 | Cc1cccc(C(=O)Nc2cccc(O)c2)n1 | 0.8696 | 
38 | O=C(NCc1cccnc1)c1cn(CCc2ccccc2)nn1 |  | 7.216
39 | N[C@@H]1CCO[C@H]1c1ccnn1-c1ccccc1 | -18.85 | 
40 | O=C(Nc1nncs1)c1cccc(O)c1 | -14.91 | 
41 | Cn1nccc1C(=O)NC1Cc2ccccc2C1 | 4.859 | 
42 | CCc1noc(CC)c1CNC(=O)Nc1cccc([S+](C)[O-])c1 (stereo unspecified) |  | 5.882
43 | CN1CCC(NCC(O)c2cccc(OCc3ccccc3)c2)CC1 (stereo unspecified) |  | 74.89
44 | CCO[C@H]1CN(C)C[C@@H]1NC(=O)c1cnc(CC)nc1 | 7.652 | 
45 | COCC(C)(CCO)NCc1c(C)noc1C (stereo unspecified) | -23.44 | 
46 | CCN(Cc1cccc(F)c1)C1CCS(=O)(=O)C1 (stereo unspecified) | -4.951 | 
47 | CC(C)(C)Nc1nc(-c2cccnc2)c(-c2ccnc(NCCO)n2)s1 |  | 85.15
48 | O=C(NCc1c[nH]nn1)C1(Cc2ccccc2)CCC1 | -1.868 | 
49 | CCc1nc(C2CCCN2CC(=O)Nc2nncs2)no1 (stereo unspecified) |  | 2.118
50 | C[C@H](N)c1ccc(Cl)s1 | 6.702 | 

Row | SMILES | Percent Effect (50 µM) [%] | Percent Effect (10 µM) [%]
51 | COc1ncccc1CNc1snc(Cl)c1C#N |  | 29.55
52 | O=C(CC1CCCC1)N1C[C@H](OCc2ccncc2)[C@H]2OCCC[C@H]21.O=C(O)C(F)(F)F |  | -2.876
53 | O=C(CNc1ccc(Br)cc1)NCc1ncc[nH]1 | 5.475 | 
54 | OCCNCCNCc1ccc(-c2ccccc2Cl)o1 | 33.01 | 
55 | CNC(=O)N1CCCCCC1c1ccncc1 (stereo unspecified) | 14.5 | 
56 | Oc1cccc(-c2cc(C3CCN(Cc4cncnc4)C3)ccn2)c1 (stereo unspecified) |  | 0.5564
57 | CCc1nnc(Nc2cc(C)nc(C3CCN(c4cnccn4)C3)n2)s1 (stereo unspecified) |  | 9.302
58 | O=C(NCCc1ccccn1)Nc1cn[nH]c1 | -7.115 | 
59 | NC[C@@H]1CC(=O)N(C2CC2)[C@H]1c1ccncc1 | -2.453 | 
60 | COc1ccc(CNC(=O)CN)cc1 | -16.08 | 
61 | Nc1cc(-c2c[nH]nc2C2CCCCN2C(=O)C2CCCC2)ccn1 (stereo unspecified) |  | -17.94
62 | NCCNc1nc2ccccc2s1 | 19.92 | 
63 | C=C(C)CNC(C(=O)N1CCOCC1)C(C)C (stereo unspecified) | -2.491 | 
64 | CCCc1noc(COc2nc(C)no2)n1 | 3.348 | 
65 | CN(C)c1ncc2c(n1)CN(C1CC(C)(C)NC(C)(C)C1)C2=O |  | -0.4714
66 | CCNC(=O)c1nnn(Cc2ccccc2)c1OC |  | -0.1195
67 | CCCNC(=O)CCNC(=O)Nc1cc(C)cc(C)n1 | 12.25 | 
68 | OC[C@H]1CCCN1c1nccc(-c2cncnc2C2CCCCC2)n1 |  | 29.63
69 | Cc1cc(C(=O)Nc2cn(C)cc(Br)c2=O)[nH]n1 | -6.695 | 
70 | CCc1ncc(C(=O)c2ccc(OC)cc2)n1C |  | -0.6627
71 | CN(C)S(=O)(=O)NCC(O)c1cccc(C(F)(F)F)c1 (stereo unspecified) | 2.973 | 
72 | CCCn1ccnc1CNC(=O)CCNS(C)(=O)=O | -5.274 | 
73 | O=C(c1ccc(Br)cn1)N1CCC(n2ccnn2)CC1 | 0.6699 | 
74 | COc1ccnc(N2CC[S+]([O-])CC2)n1 | -6.202 | 
75 | CCSc1cc(C(=O)N2CC[S+]([O-])CC2)ccn1 | 18.59 | 

Row | SMILES | Percent Effect (50 µM) [%] | Percent Effect (10 µM) [%]
76 | COc1ccc(NC(=O)c2cncc(C)c2)cc1CO | -7.73 | 
77 | CCS(=O)(=O)N1CCC2(CC1)CN(c1cccnc1)C(=O)CO2.O=C(O)C(F)(F)F |  | -35.87
78 | NC(=O)C(Cc1ccccc1)NS(=O)(=O)Cc1ccccc1Cl (stereo unspecified) |  | 50.03
79 | Cc1ccccc1NC(=O)CCN1CCN(C)CC1 | -26.18 | 
80 | CCn1nc(C)c2ncnc(N3CCCC(C)C3)c21 (stereo unspecified) |  | 16.85
81 | Cc1cc2[nH]c(=O)c(=O)[nH]c2cc1S(=O)(=O)NC1CCCCC1 |  | 9.258
82 | CCS(=O)(=O)N1CCOCC2(CCN(c3ccccn3)C2)C1.O=C(O)C(F)(F)F (stereo unspecified) |  | -1.246
83 | Cc1cc(NCCO)nc(N2CCC(Cc3ccccc3)CC2)c1C#N.O=C(O)C(=O)O |  | 62.98
84 | Cc1ccc(F)cc1C(=O)NC1CCCNC1 (stereo unspecified) | 83.09 | 
85 | O=C(CSc1nnnn1Cc1cccs1)NC1CC1 | -25.88 | 
86 | CCOc1ccc2ccccc2c1CNCC1CCNCC1.Cl.Cl |  | 68.87
87 | CNC(=O)NC(=O)CSc1ccccc1F | -1.003 | 
88 | COc1ccccc1NCC(=O)NCC(C)(O)C(C)C (stereo unspecified) | 0.7495 | 
89 | CCn1c(NCc2cccnc2)nc2c(C)nn(C)c2c1=O |  | 57.44
90 | NCC(CO)Cc1ccsc1 (stereo unspecified) | -1.079 | 
91 | Cn1nccc1C(N)=O | -25 | 
92 | CCOC(=O)C(O)c1cc(Br)c2c(c1)OCO2 (stereo unspecified) | 60.1 | 
93 | Cc1[nH]c2ccccc2c1-c1ccnc(NCCN2CCCCC2)n1 |  | 28.85
94 | O=C(CC1C=CCC1)NCc1ccccn1 (stereo unspecified) | -4.879 | 
95 | CN1CCCN(CC(=O)NCCCc2ncc[nH]2)CC1 | -15.47 | 
96 | CCn1nc(C)c2nc(C(C)C)nc(NCCCn3cccn3)c21 |  | 57.58
97 | N[C@@H]1CC[C@H](C(=O)NCc2csc(N3CCCC3)n2)C1 | 62.86 | 
98 | CC(CNC(=O)Nc1cn[nH]c1)N(C)C (stereo unspecified) | -3.915 | 
99 | CNC(=O)NC(=O)CCN1CCCC(C(F)(F)F)C1 (stereo unspecified) | -7.84 | 
100 | CC(C)NC(=O)C1CN(C(=O)NCc2ccccc2)CC12CCOCC2 (stereo unspecified) |  | -9.471

Row | SMILES | Percent Effect (50 µM) [%] | Percent Effect (10 µM) [%]
101 | O=C(CCC1CCCCC1)N1CC[S+]([O-])CC1 | -3.074 | 
102 | C1Cc2nc(CCNc3nc(C4CC4)nc4c3CCNCC4)sc2C1 |  | 77.67
103 | CC(C)S(=O)(=O)N1CCN(C(=O)c2cnn(C)c2Cl)CC1 |  | 63.23
104 | CN(C)c1nc(N)nc(CN2CCCC2c2cccs2)n1 (stereo unspecified) |  | 12.16
105 | CCN(CCNS(=O)(=O)N1CCOCC1)C(=O)OC(C)(C)C |  | 51.95
106 | CC(=O)Nc1ncc(S(=O)(=O)N2CCOCC2)s1 |  | -6.42
107 | NC(CC1CCCC1)c1ccc(Oc2ccccc2)cc1 (stereo unspecified) |  | 55.94
108 | CC(=O)N1CCN(C(=O)CCC(C)C)CC1 | -13.31 | 
109 | C(Cc1noc(C2CNC2)n1)OCC1CC1 | 84.88 | 
110 | CNC(=O)CSCc1ccc2ccccc2n1 | 15.55 | 
111 | COCC(=O)N1C[C@@H](OCc2cccnc2)[C@H]2OCCC[C@@H]21.O=C(O)C(F)(F)F |  | 1.724
112 | N#Cc1ccc(C(=O)NCCCc2csc(N)n2)cn1 | 3.81 | 
113 | CCc1cccc(OCC(=O)N2CCCC(n3cncn3)C2)c1 (stereo unspecified) |  | 61.63
114 | Cc1nnc2n1N=C(c1ccccc1)CS2 | 84.29 | 
115 | CS(=O)(=O)CCN1CCC(C(N)=O)CC1 | 50.58 | 
116 | CNCC(=O)Nc1ccccc1OC | 7.8 | 
117 | Cc1cc(S(C)(=O)=O)c(C)c(S(=O)(=O)NC2CCCC2)c1 |  | -4.298
118 | Cc1ccccc1CNC(=O)N(C)Cc1nnc[nH]1 | -3.326 | 
119 | COc1ccc(Nc2nc3c(C)nn(C)c3c(=O)n2C)cc1 |  | 8.6
120 | O=C1CCCN1CCCNS(=O)(=O)c1ccc(Br)s1 | -1.058 | 
121 | CC(=O)N1CCN(c2ncnc3cc4c(cc23)OCCO4)CC1 |  | 56.5
